Assay results: PubChem BioAssay AID1159580 (chemical genetic matrix, 2015)
Several values for one entry are separate records, joined by “and”; a condition that tells them apart may be missing. Equal entries are not always repeated. Hit rate of the full screen: of about 5,500 compounds, about 2,000 (36%) were called active. Not shown: some 18% with an inconclusive outcome. No stated cut-off is given here; in the data, active means normalized growth mostly below about 0.91 (no sharp cut-off); inconclusive means no clear call, values can overlap the other calls; inactive means mostly above about 0.92. The list shows a part of the results.

Assay: chemical genetic growth profiling, strain panel (AID 1159580);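 further: tested at 20 µM; growth read once vehicle control cultures reached saturation at 30 °C; 1 = growth at the plate median or of vehicle wells; lower values mean less growth of the strain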
Details: S. cerevisiae deletion strains, growth OD
[1] = locus YGR078C, strain PAC10, active compounds read low
[2] = locus YJR075W, strain HOC1, active compounds read low
[3] = locus YMR263W, strain SAP30, active compounds read low
[4] = locus YMR307W, strain GAS1, active compounds read low

Measured: normalized growth

CN1C2C[C@H](OC(=O)[C@H](CO)c3ccccc3)C[C@H]1[C@@H](O)C2
inactive: locus YAL021C, strain ccr4, active compounds read low 0.979 | locus YAL026C, strain drs2, active compounds read low 1.04 | locus YAL030W, strain snc1, active compounds read low 1.02 | locus YBL061C, strain skt5, active compounds read low 1.03 | locus YBR009C, strain hhf1, active compounds read low 1.01 | locus YBR021W, strain FUR4, active compounds read low 0.995 | locus YBR023C, strain chs3, active compounds read low 1.02 | locus YBR171W, strain sec66, active compounds read low 1.01 | locus YBR229C, strain ROT2, active compounds read low 1.01 | locus YBR231C, strain swc5, active compounds read low 1.02 | locus YBR279W, strain paf1, active compounds read low 1.02 | locus YCL011C, strain gbp2, active compounds read low 1.01 | locus YCL016C, strain dcc1, active compounds read low 0.998 | locus YCL029C, strain bik1, active compounds read low 0.997 | locus YCL069W, strain vba3, active compounds read low 1.01 | locus YCR088W, strain abp1, active compounds read low 1.01 | locus YDL005C, strain med2, active compounds read low 1.03 | locus YDL035C, strain GPR1, active compounds read low 1.02 | locus YDL040C, strain nat1, active compounds read low 1.02 | locus YDL074C, strain BRE1, active compounds read low 1.01 | locus YDL101C, strain DUN1, active compounds read low 1.01 | locus YDL134C, strain PPH21, active compounds read low 1.01 | locus YDL185W, strain tfp1, active compounds read low 0.992 | locus YDL192W, strain arf1, active compounds read low 0.995 | locus YDR001C, strain nth1, active compounds read low 1.02 | locus YDR069C, strain doa4, active compounds read low 1.03 | locus YDR101C, strain arx1, active compounds read low 1 | locus YDR137W, strain rgp1, active compounds read low 1.03 | locus YDR159W, strain sac3, active compounds read low 1.05 | locus YDR162C, strain NBP2, active compounds read low 1.02 | locus YDR195W, strain ref2 1.01 | locus YDR297W, strain sur2, active compounds read low 1.02 | locus YDR318W, strain mcm21, active compounds read low 1 | locus YDR334W, strain swr1, active compounds read low 1.01 | locus YDR335W, strain msn5, active compounds read low 1.02 | locus YDR388W, active compounds read low 1 | locus YDR392W, strain spt3, active compounds read low 0.911 | locus YDR502C, strain sam2, active compounds read low 1.01 | locus YEL003W, strain gim4, active compounds read low 1.03 | locus YEL037C, strain rad23, active compounds read low 1.01 | locus YEL061C, strain CIN8 (second series), active compounds read low 1.02 | locus YEL061C, strain CIN8, active compounds read low 1.01 | locus YER015W, strain faa2, active compounds read low 1.01 | locus YER016W, strain bim1, active compounds read low 1.03 | locus YER110C, active compounds read low 1 | locus YER111C, strain swi4, active compounds read low 1.02 | locus YER155C, strain BEM2 (second series), active compounds read low 1.02 | locus YER155C, strain BEM2, active compounds read low 1.01 | locus YER167W, strain BCK2, active compounds read low 1 | locus YFR010W, strain ubp6, active compounds read low 1.04 | locus YGL078C, strain dbp3, active compounds read low 0.999 | locus YGL086W, strain mad1, active compounds read low 0.993 | locus YGL167C, strain pmr1, active compounds read low 1.02 | locus YGL173C, strain kem1, active compounds read low 1.03 | locus YGL227W, strain vid30, active compounds read low 1.02 | locus YGL240W, strain doc1, active compounds read low 1.02 | locus YGL248W, strain PDE1, active compounds read low 1.01 | locus YGL253W, strain hxk2, active compounds read low 1.04 | [1] 1.01 | locus YGR135W, strain pre9, active compounds read low 1 | locus YGR229C, strain SMI1, active compounds read low 1.02 | locus YGR252W, strain gcn5, active compounds read low 0.955 | locus YHR013C, strain ard1, active compounds read low 1.01 | locus YHR027C, strain rpn1, active compounds read low 1.01 | locus YHR030C, strain SLT2, active compounds read low 1.01 | locus YHR079C, strain IRE1 (second series), active compounds read low 1 | locus YHR079C, strain IRE1, active compounds read low 0.992 | locus YHR094C, strain hxt1, active compounds read low 0.992 | locus YHR129C, strain ARP1, active compounds read low 1.01 | locus YHR142W, strain chs7, active compounds read low 1.03 | locus YHR200W, strain rpn10, active compounds read low 1 | locus YIL066C, strain RNR3, active compounds read low 1.02 | locus YIL073C, strain SPO22, active compounds read low 1.01 | locus YIL125W, strain kgd1, active compounds read low 0.991 | locus YIR030C, strain dcg1, active compounds read low 0.99 | locus YJL092W, strain hpr5, active compounds read low 1.02 | locus YJL095W, strain BCK1 (second series), active compounds read low 1.01 | locus YJL095W, strain BCK1, active compounds read low 1.02 and 1 | locus YJL115W, strain asf1, active compounds read low 1.01 | locus YJL129C, strain trk1, active compounds read low 1.02 | locus YJL134W, strain LCB3, active compounds read low 1.01 | locus YJL154C, strain vps35, active compounds read low 1.02 | locus YJL164C, strain tpk1, active compounds read low 0.996 | locus YJL166W, strain qcr8, active compounds read low 1.03 | locus YJL168C, strain set2, active compounds read low 1 | locus YJL187C, strain SWE1 (second series), active compounds read low 1.01 | locus YJR043C, strain POL32, active compounds read low 1.03 | locus YJR066W, strain TOR1, active compounds read low 0.96 | [2] 1.01 | locus YKL009W, strain mrt4, active compounds read low 1.01 | locus YKL068W, active compounds read low 0.987 | locus YKL085W, strain MDH1 (second series), active compounds read low 1.01 | locus YKL085W, strain MDH1, active compounds read low 1.01 | locus YKL160W, strain elf1, active compounds read low 1 | locus YKL190W, strain CNB1, active compounds read low 1.01 | locus YKR001C, strain vps1, active compounds read low 0.981 | locus YKR026C, strain gcn3, active compounds read low 1.01 | locus YKR091W, strain srl3, active compounds read low 1.02 | locus YLL001W, strain dnm1, active compounds read low 1.02 | locus YLL026W, active compounds read low 1.02 | locus YLL041C, strain sdh2, active compounds read low 1.02 | locus YLR027C, strain aat2, active compounds read low 1.03 | locus YLR039C, strain RIC1, active compounds read low 1.03 | locus YLR058C, strain SHM2, active compounds read low 1.01 | locus YLR102C, strain apc9, active compounds read low 0.997 | locus YLR113W, strain HOG1, active compounds read low 0.978 | locus YLR221C, strain rsa3, active compounds read low 1.02 | locus YLR258W, strain gsy2, active compounds read low 1.02 | locus YLR262C, strain YPT6 (second series), active compounds read low 1.03 | locus YLR262C, strain YPT6, active compounds read low 1.05 | locus YLR268W, strain sec22, active compounds read low 0.995 | locus YLR320W, strain mms22, active compounds read low 1.04 | locus YLR330W, strain CHS5, active compounds read low 1.01 | locus YLR342W, strain FKS1 (second series), active compounds read low 1.02 | locus YLR342W, strain FKS1, active compounds read low 1.02 | locus YLR357W, strain rsc2, active compounds read low 1 | locus YLR370C, strain arc18, active compounds read low 1.01 | locus YLR371W, strain rom2, active compounds read low 0.989 | locus YLR384C, strain iki3, active compounds read low 1.02 | locus YLR418C, strain cdc73, active compounds read low 0.991 | locus YML016C, strain PPZ1, active compounds read low 1.01 | locus YML032C, strain rad52, active compounds read low 0.99 | locus YML120C, strain ndi1, active compounds read low 1 | locus YML124C, strain tub3, active compounds read low 1 | locus YMR058W, strain fet3, active compounds read low 1.03 | locus YMR078C, strain ctf18, active compounds read low 0.999 | locus YMR125W, strain sto1, active compounds read low 0.983 | locus YMR129W, active compounds read low 1.02 | locus YMR205C, strain PFK2, active compounds read low 1.04 | locus YMR223W, strain ubp8, active compounds read low 1.02 | locus YMR231W, strain pep5, active compounds read low 1.01 | [3] 1.01 | [4] 0.97 | locus YNL067W, strain RPL9B, active compounds read low 1.01 | locus YNL071W, strain lat1, active compounds read low 1.02 | locus YNL183C, strain NPR1, active compounds read low 0.96 | locus YNL209W, strain ssb2, active compounds read low 1.04 | locus YNL233W, strain BNI4, active compounds read low 0.992 | locus YNL248C, strain rpa49, active compounds read low 0.941 | locus YNL250W, strain rad50, active compounds read low 1 | locus YNL271C, strain bni1, active compounds read low 0.99 | locus YNL298W, strain CLA4, active compounds read low 1.02 | locus YNL307C, strain MCK1, active compounds read low 0.995 | locus YNL322C, strain KRE1 (second series), active compounds read low 1.01 | locus YNR049C, strain mso1, active compounds read low 1.01 | locus YNR052C, strain pop2, active compounds read low 0.992 | locus YOL006C, strain TOP1, active compounds read low 0.998 | locus YOL012C, strain htz1 0.77 | locus YOL147C, strain pex11, active compounds read low 1 | locus YOR001W, strain rrp6, active compounds read low 1.04 | locus YOR061W, strain CKA2, active compounds read low 1.01 | locus YOR069W, strain VPS5, active compounds read low 1.01 | locus YOR070C, strain gyp1, active compounds read low 1.03 | locus YOR080W, strain dia2, active compounds read low 1.02 | locus YOR083W, strain WHI5, active compounds read low 1.01 | locus YOR106W, strain vam3, active compounds read low 0.994 | locus YOR136W, strain idh2, active compounds read low 0.992 | locus YOR144C, strain elg1, active compounds read low 0.997 | locus YOR184W, strain ser1, active compounds read low 1.02 | locus YOR231W, strain MKK1, active compounds read low 0.99 | locus YOR265W, strain rbl2, active compounds read low 1.01 | locus YOR270C, strain vph1, active compounds read low 1.07 | locus YOR290C, strain snf2, active compounds read low 0.969 | locus YOR316C, strain cot1, active compounds read low 1 | locus YPL051W, strain arl3, active compounds read low 1 | locus YPL078C, strain atp4, active compounds read low 0.984 | locus YPL106C, strain sse1, active compounds read low 1.01 | locus YPL240C, strain hsp82, active compounds read low 1.02 | locus YPL256C, strain CLN2, active compounds read low 1 | locus YPR119W, strain clb2, active compounds read low 1 | locus YPR141C, strain kar3, active compounds read low 0.995 | locus YPR163C, strain tif3, active compounds read low 1.02 | locus YPR167C, strain met16, active compounds read low 1 | strain wtn01, active compounds read low 0.986

CN1C2CCC1CC(OC(=O)c1cc(Cl)cc(Cl)c1)C2 (stereo not drawn)
inactive: locus YAL040C, strain CLN3, active compounds read low 1 | locus YCL061C, strain MRC1 (second series), active compounds read low 1 | locus YDR363W, strain ESC2, active compounds read low 0.99 | locus YER002W, strain NOP16, active compounds read low 0.997 | [1] 1.01 | [2] 0.997 | [3] 0.999 | [4] 1 | locus YNL175C, strain NOP13, active compounds read low 1.01 | locus YNL197C, strain WHI3, active compounds read low 1.01 | locus YNL224C, strain SQS1, active compounds read low 1.03 | locus YNL322C, strain KRE1, active compounds read low 0.996 | locus YOR083W, strain WHI5 (second series), active compounds read low 1.01 | locus YPL241C, strain CIN2, active compounds read low 1
